Measured values from PubChem BioAssay.
For some assays here: Entries with a potency or affinity are not part of this list. The list shows a part of the results. The source made the active and inactive calls.

Tests used:
[1] = target: Inward rectifier potassium channel 2 (Mus musculus) (UniProt P35561); assay: mouse Kir2.1 channel blockers, retest, confirmation, cell-based, FluxOR thallium flux, duplicate (AID 2032;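 active = Primary-screen hit whose thallium flux fell at least 3 control SD below untreated wells in both duplicates, with normal baseline fluorescence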); conditions: Kir2.1-expressing cells, FluxOR thallium flux fluorescence, at 10 µM; stronger effect = lower value
[2] = nonspecific thallium flux effects in parental HEK293 cells, confirmation, counter-screen for Kir2.1 inhibitor project, cell-based, FluxOR thallium flux, duplicate, single concentration (AID 2105); conditions: FluxOR thallium flux fluorescence, at 10 µM; 0% = unstimulated blank wells
[3] = target: Voltage-gated inwardly rectifying potassium channel KCNH2 (Homo sapiens) (UniProt Q12809); assay: hERG channel inhibition, counter-screen for Kir2.1 inhibitor project, cell-based, thallium flux (AID 2236; call rule not given here;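 note: host cells are CHO cells stably expressing hERG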); conditions: hERG-expressing cells, at 10 µM; stronger effect = higher value
[4] = target: Potassium channel subfamily K member 9 (Homo sapiens) (UniProt Q9NPC2); assay: KCNK9 channel inhibition, selectivity assay for Kir2.1 inhibitor project, cell-based (AID 2329; call rule not given here); conditions: KCNK9-expressing cells, ion flux inhibition, at 10 µM; stronger effect = higher value
[5] = target: Inward rectifier potassium channel 2 (Mus musculus) (UniProt P35561); assay: mouse Kir2.1 channel blockers, Kir2.1 inhibitor project, cell-based, secondary, automated electrophysiology (AID 463252; call rule not given here); conditions: Kir2.1 cells, automated patch-clamp current inhibition, at 25 µM; stronger effect = higher value
[6] = nonspecific thallium flux increase in parental CHO-K1, confirmation, counter-screen for KCNQ2 potentiator project, cell-based, FluxOR thallium flux, duplicate (AID 2282;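 active = signal rise of at least 3 SD above the untreated control mean, in both duplicate wells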;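 note: counter screen of KCNQ2 potentiator hits so any rise reflects channel-independent effects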); conditions: parental CHO-K1 cells, FluxOR thallium flux fluorescence; at 10 µM; stronger effect = higher value; zero = vehicle mean+3SD, 100% = vehicle-minus-blank window
[7] = target: Potassium voltage-gated channel subfamily KQT member 1 (Homo sapiens) (UniProt P51787); assay: human KCNQ1 channel potentiation off-target, confirmation, selectivity assay for KCNQ2 potentiator project, cell-based, CHO, FluxOR thallium flux (AID 2283;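 active = fluorescence ratio rise of at least 3 SD of vehicle wells above their mean, in both replicate wells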;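 note: 0% = vehicle mean plus 3 SD and 100% = vehicle minus unstimulated blank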); conditions: CHO KCNQ1 stable, FluxOR thallium flux fluorescence; at 10 µM; stronger effect = higher value; beyond 3SD, as % of vehicle-control signal
[8] = target: Potassium voltage-gated channel subfamily KQT member 2 (Rattus norvegicus) (UniProt O88943); assay: rat KCNQ2 channel potentiators, confirmation, cell-based, CHO, FluxOR thallium flux, duplicate (AID 2287;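 active = fluorescence ratio rising 3 SD or more over the vehicle control mean in both replicates, plus primary screen hit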;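 note: peak minus minimum thallium fluorescence divided by baseline after K/Tl stimulus; 0% = vehicle mean plus 3 SD and 100% = vehicle minus unstimulated blank difference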); conditions: CHO-KCNQ2 cells, FluxOR thallium flux fluorescence; at 10 µM; stronger effect = higher value
[9] = target: Inward rectifier potassium channel 2 (Mus musculus) (UniProt P35561); assay: PubChem AID 2345; conditions: HEK293 Kir2.1, FluxOR thallium flux fluorescence; at 10 µM; stronger effect = higher value;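 note: 0% = vehicle mean plus 3 SD and 100% = vehicle minus no-stimulus blank window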
[10] = target: Potassium voltage-gated channel subfamily KQT member 2 (Rattus norvegicus) (UniProt O88943); assay: potentiators of retigabine-insensitive KCNQ2 W236L, mechanism study for KCNQ2 potentiator project, cell-based, rat KCNQ2 W236L, CHO, automated patch clamp (AID 2558;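 active = current increase at least 3 SD of the untreated controls above them in both duplicate recordings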); conditions: at 25 µM; outcome: automated patch clamp current
[11] = system: TRPC4 beta (transient receptor potential cation channel C4), mouse; assay: activators of mouse TRPC4 channel, confirmation, cell-based, Fluo4 calcium, HEK293 TRPC4beta/mu-opioid, duplicates, 10 µM (AID 2426;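 active = fluorescence ratio normalized to control raised more than 50% in primary screen plus both repeat runs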); conditions: Fluo4 calcium fluorescence, at 10 µM; stronger effect = higher value
[12] = system: transient receptor potential cation channel C4 beta (TRPC4), mouse; assay: activators of mouse TRPC4 channel, confirmation, cell-based, second round, Fluo4, HEK293 TRPC4beta/mu-opioid, 1 µM (AID 2461;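 active = primary screen active and over 50% activation in each of two duplicate runs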); conditions: Fluo4 calcium fluorescence, at 1 µM; stronger effect = higher value
[13] = system: TRPC4 (transient receptor potential cation channel C4 beta), mouse; assay: positive allosteric modulators of mouse TRPC4, confirmation, cell-based, second round, Fluo-4, HEK293 TRPC4beta/mu-opioid, 1 µM (AID 2554;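 active = primary screen hit whose fluorescence ratio, in both repeats, exceeds the weak agonist control mean by 3 SD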); conditions: DAMGO EC20, Fluo-4 calcium flux, at 1 µM; stronger effect = higher value
[14] = system: TRPC4 beta (transient receptor potential cation channel C4), mouse; assay: positive allosteric modulators of mouse TRPC4, confirmation, cell-based, Fluo-4, HEK293 TRPC4beta/mu-opioid (AID 2555;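 active = primary screen hit whose calcium fluorescence ratio, in both repeats, exceeds the weak agonist control mean by 3 SD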); conditions: DAMGO EC20, Fluo-4 calcium flux, at 10 µM; stronger effect = higher value
[15] = target: Short transient receptor potential channel 4 (Mus musculus) (UniProt Q9QUQ5); assay: inhibitors of mouse TRPC4 channel, confirmation, cell-based, Fluo4, HEK293 TRPC4beta/mu-opioid (AID 2636;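 active = calcium signal cut by more than 3 SD below the full-agonist control yet still positive, in both repeats and the earlier primary screen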); conditions: DAMGO, Fluo4 calcium flux, at 10 µM; stronger effect = higher value
[16] = target: Short transient receptor potential channel 4 (Mus musculus) (UniProt Q9QUQ5); assay: inhibitors of mouse TRPC4 channel, confirmation, cell-based, second round, Fluo4, HEK293 TRPC4beta/mu-opioid, 1 µM (AID 2637;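 active = calcium signal ratio cut to more than 3 SD under the fully stimulated control mean yet still positive, in both repeats and the primary screen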;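 note: percent of integrated ratio relative to wells lacking test compound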); conditions: Fluo4 calcium flux, DAMGO, at 1 µM; stronger effect = higher value
[17] = target: Short transient receptor potential channel 4 (Mus musculus) (UniProt Q9QUQ5); assay: mouse TRPC4 channel activators, dose response, cell-based, HEK293 TRPC4/mu-opioid, Fluo-4 calcium (AID 434937;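 active = primary screen activator hit with a dose response curve and TRPC4 channel activation at any tested dose; inactive = no activation, no dose response, or not a primary hit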)
[18] = target: Short transient receptor potential channel 4 (Mus musculus) (UniProt Q9QUQ5); assay: TRPC4 positive allosteric modulators, dose response, cell-based, HEK293 TRPC4/mu-opioid, Fluo-4 calcium, EC20 DAMGO (AID 434941;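 active = earlier screen potentiator hit that boosts the TRPC4 ion channel at some dose, with a dose response; inactive = no potentiation, no dose response, or not a prior hit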;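 note: calcium entry triggered by an EC20 dose of DAMGO at the co-expressed mu-opioid receptor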)
[19] = target: Short transient receptor potential channel 6 (Mus musculus) (UniProt Q61143); assay: inhibition of mouse TRPC6 channel, confirmation, selectivity assay for TRPC4 inhibitor project, cell-based, HEK293, membrane potential dye, duplicate (AID 434948;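 active = active in primary screen and both duplicates, each dropping signal beyond three positive-control SD with fluorescence still positive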); conditions: HEK293 TRPC6, membrane potential dye fluorescence, at 10 µM, stimulated with maximal-effect acetylcholine; stronger effect = higher value
[20] = target: Short transient receptor potential channel 6 (Mus musculus) (UniProt Q61143); assay: activation of mouse TRPC6 channel, confirmation, selectivity assay for TRPC4 activator project, cell-based, HEK293, membrane potential dye, duplicate (AID 434950;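 active = membrane potential signal rise above negative control mean plus 3 SD in both duplicates, also active in the earlier TRPC4 screen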); conditions: HEK293 TRPC6, membrane potential fluorescence, at 10 µM; stronger effect = higher value
[21] = target: Short transient receptor potential channel 6 (Mus musculus) (UniProt Q61143); assay: TRPC6 potentiation by TRPC4 potentiator hits, confirmation, selectivity assay for TRPC4 potentiator project, HEK293 cells, membrane potential dye, duplicate (AID 434952;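 active = compound raising the membrane signal above positive-control mean plus 3 SD in both repeats, and a primary screen hit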); conditions: HEK293 TRPC6, membrane potential dye fluorescence, at 10 µM, maximal acetylcholine added after compound; stronger effect = higher value
[22] = target: Short transient receptor potential channel 4 (Mus musculus) (UniProt Q9QUQ5); assay: calcium flux activators in TRPC4/5HT1a cells, counter-screen for TRPC4 activator project, cell-based, second counter screen, HEK293 TRPC4/5HT1a, Fluo-4 (AID 434977;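 active = calcium signal rise above buffer-control mean plus 5 SD in both duplicates, and also a hit in the primary screen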); conditions: Fluo-4 calcium flux, at 10 µM; stronger effect = higher value
[23] = calcium flux inhibitors in TRPC4/5HT1a cells, confirmation, counter-screen for TRPC4 inhibitor project, cell-based, second counter screen, HEK293 TRPC4/5HT1a, Fluo-4 (AID 434978;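 active = primary screen active whose calcium signal fell more than 3 SD beyond the full-serotonin control mean in both duplicate plates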); conditions: Fluo-4 calcium flux, at 10 µM, serotonin added to trigger calcium flux; stronger effect = higher value
[24] = system: TRPC4 (mouse), co-expressed with 5HT1a in HEK293; assay: calcium flux potentiators in TRPC4/5HT1a cells, confirmation, counter-screen for TRPC4 potentiator project, cell-based, second counter screen, HEK293 TRPC4/5HT1a, Fluo-4 (AID 434979;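 active = signal rise over 3 SD above mean of control wells given weak agonist, in both repeats and first screen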); conditions: Fluo-4 calcium flux, at 10 µM, serotonin added at its EC20 dose; stronger effect = higher value
[25] = calcium flux activation in mu-opioid HEK293 cells, confirmation, counter-screen for TRPC4 activator project, cell-based, HEK293 mu-opioid receptor line (AID 449723;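 active = hit in primary screen, with calcium signal over 5 SD above buffer well mean in both duplicates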;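 note: counter screen cells carry the mu-opioid receptor alone and lack TRPC4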); conditions: Fluo-4 calcium fluorescence, at 10 µM; stronger effect = higher value
[26] = calcium flux enhancement in mu-opioid HEK293 cells, confirmation, counter-screen for TRPC4 allosteric potentiator project, cell-based, HEK293 mu-opioid receptor line (AID 449724;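 active = calcium signal rise more than 3 SD above the low-dose agonist control mean, in both duplicate plates and the primary screen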); conditions: Fluo-4 calcium flux, at 10 µM, compound added before EC20 DAMGO stimulus; stronger effect = higher value

Chain of Short transient receptor potential channel 6 (Mus musculus) (Q61143 whole entry, looked up): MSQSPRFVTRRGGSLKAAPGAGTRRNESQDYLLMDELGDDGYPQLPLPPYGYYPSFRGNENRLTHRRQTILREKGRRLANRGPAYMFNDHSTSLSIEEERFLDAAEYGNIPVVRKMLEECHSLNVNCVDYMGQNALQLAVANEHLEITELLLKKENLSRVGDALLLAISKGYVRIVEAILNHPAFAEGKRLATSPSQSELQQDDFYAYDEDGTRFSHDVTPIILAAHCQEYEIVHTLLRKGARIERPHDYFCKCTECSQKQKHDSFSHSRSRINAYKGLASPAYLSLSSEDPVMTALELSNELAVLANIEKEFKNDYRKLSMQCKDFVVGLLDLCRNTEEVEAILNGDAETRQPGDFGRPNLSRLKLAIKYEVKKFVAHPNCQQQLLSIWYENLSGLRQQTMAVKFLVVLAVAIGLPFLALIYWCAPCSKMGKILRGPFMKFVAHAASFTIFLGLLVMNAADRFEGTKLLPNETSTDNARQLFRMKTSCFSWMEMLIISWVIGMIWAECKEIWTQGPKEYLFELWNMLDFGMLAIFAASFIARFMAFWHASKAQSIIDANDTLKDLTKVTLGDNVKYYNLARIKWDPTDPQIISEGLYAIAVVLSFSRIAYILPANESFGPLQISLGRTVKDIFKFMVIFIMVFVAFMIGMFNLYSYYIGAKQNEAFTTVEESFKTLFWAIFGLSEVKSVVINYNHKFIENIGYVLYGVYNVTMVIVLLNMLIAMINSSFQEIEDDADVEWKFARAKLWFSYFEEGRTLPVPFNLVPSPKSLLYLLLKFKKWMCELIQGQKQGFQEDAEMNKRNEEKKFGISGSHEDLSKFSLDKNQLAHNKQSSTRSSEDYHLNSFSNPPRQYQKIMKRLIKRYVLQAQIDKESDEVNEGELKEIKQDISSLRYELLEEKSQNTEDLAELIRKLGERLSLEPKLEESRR
Chain of Inward rectifier potassium channel 2 (Mus musculus) (P35561 whole entry, looked up): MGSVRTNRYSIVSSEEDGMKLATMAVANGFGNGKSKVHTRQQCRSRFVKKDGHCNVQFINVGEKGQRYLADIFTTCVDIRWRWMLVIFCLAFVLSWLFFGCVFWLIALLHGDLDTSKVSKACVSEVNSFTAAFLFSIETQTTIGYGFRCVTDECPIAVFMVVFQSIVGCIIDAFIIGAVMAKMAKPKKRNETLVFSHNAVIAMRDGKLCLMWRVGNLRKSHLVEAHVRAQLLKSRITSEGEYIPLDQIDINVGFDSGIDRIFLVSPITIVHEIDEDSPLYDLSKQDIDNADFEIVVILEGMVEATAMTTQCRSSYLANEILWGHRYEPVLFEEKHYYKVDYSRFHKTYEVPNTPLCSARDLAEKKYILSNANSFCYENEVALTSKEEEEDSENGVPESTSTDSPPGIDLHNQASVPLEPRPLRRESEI
Chain of Potassium voltage-gated channel subfamily KQT member 1 (Homo sapiens) (P51787 whole entry, looked up): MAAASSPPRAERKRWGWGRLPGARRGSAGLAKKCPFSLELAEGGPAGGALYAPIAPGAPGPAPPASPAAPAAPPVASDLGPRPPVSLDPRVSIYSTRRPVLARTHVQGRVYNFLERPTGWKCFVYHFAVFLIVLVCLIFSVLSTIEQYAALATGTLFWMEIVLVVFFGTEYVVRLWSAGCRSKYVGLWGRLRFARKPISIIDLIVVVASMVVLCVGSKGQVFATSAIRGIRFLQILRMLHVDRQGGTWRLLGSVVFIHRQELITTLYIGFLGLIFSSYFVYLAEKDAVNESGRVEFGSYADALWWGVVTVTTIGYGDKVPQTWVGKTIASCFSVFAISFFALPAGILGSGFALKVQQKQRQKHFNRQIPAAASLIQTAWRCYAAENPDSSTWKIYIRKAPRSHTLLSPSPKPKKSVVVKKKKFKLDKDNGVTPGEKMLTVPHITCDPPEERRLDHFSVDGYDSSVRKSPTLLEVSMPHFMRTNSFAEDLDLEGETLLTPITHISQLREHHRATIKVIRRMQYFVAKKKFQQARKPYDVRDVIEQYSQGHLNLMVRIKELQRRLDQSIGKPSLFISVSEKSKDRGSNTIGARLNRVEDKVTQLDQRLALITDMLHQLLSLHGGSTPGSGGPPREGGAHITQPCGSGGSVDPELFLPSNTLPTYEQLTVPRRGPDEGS
Chain of Voltage-gated inwardly rectifying potassium channel KCNH2 (Homo sapiens) (Q12809 whole entry, looked up): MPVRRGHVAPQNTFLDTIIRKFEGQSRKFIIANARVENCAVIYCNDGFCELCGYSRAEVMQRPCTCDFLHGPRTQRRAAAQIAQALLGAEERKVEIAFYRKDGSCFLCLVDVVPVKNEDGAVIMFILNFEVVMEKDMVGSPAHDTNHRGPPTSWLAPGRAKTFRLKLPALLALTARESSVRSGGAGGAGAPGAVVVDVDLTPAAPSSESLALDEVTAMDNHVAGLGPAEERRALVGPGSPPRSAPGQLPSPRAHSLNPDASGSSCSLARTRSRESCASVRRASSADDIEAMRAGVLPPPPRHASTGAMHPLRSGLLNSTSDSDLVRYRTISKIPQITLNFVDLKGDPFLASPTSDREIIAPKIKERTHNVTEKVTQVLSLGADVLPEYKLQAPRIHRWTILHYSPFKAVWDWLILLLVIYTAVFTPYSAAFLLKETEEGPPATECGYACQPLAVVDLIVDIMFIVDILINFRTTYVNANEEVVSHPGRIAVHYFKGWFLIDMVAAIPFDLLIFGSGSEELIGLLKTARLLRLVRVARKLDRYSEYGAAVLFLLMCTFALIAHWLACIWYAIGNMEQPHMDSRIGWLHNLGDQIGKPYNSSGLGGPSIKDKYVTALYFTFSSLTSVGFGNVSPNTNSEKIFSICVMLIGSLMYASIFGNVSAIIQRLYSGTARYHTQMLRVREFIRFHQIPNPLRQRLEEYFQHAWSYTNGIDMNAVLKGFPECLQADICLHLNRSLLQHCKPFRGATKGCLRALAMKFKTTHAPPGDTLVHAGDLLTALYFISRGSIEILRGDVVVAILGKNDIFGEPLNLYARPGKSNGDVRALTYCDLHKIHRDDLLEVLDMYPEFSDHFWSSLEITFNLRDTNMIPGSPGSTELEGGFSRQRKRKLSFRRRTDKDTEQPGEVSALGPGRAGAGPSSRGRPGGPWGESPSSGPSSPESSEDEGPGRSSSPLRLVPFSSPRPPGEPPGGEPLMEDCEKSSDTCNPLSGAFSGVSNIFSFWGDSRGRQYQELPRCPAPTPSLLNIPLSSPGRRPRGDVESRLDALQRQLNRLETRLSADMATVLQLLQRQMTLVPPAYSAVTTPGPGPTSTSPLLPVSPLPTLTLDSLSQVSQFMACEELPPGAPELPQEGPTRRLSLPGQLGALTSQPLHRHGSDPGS
Chain of Short transient receptor potential channel 4 (Mus musculus) (Q9QUQ5 whole entry, looked up): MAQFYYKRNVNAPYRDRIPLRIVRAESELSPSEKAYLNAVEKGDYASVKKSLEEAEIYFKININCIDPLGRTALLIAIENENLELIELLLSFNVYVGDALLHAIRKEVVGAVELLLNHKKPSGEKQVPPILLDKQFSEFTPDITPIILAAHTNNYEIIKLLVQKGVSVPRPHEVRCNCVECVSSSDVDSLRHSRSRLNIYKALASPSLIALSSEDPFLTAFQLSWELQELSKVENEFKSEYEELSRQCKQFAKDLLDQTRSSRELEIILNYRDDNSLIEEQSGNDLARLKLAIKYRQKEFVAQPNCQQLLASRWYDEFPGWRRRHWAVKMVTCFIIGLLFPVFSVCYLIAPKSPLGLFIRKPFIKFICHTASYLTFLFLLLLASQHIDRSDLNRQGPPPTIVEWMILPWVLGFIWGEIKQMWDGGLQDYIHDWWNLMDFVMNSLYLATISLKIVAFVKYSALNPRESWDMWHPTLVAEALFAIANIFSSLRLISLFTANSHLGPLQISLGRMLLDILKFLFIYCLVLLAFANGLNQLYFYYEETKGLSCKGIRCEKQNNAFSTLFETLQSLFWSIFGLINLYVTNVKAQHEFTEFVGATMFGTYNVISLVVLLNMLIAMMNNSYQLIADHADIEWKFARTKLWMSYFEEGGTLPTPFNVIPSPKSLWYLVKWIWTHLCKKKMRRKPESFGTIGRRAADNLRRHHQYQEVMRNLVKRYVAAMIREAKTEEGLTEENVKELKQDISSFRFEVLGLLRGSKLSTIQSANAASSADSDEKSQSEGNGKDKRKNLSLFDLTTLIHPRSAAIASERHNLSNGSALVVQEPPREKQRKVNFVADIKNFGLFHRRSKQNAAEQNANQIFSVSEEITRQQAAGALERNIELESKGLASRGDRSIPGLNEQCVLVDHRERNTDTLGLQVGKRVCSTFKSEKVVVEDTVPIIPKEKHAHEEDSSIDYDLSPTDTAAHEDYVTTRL

COc1ccc(CN2CCC(c3nc4ccc(Cl)cc4[nH]3)CC2)cc1
inactive: outcome [2]
active: Tl flux remaining, % of negative control (stronger effect = lower value) [1] 30%

S=C(Nc1ccc(Br)cc1)NC1CCN(Cc2ccccc2)CC1
inactive: outcome [2] | outcome [4]
active: Tl flux remaining, % of negative control (stronger effect = lower value) [1] 48% | inhibition [3] 49% | inhibition [5] 4.2%

CCCn1c(C2CCCN2c2nc(-c3ccc(C)cc3)cs2)nc2cc(Cl)c(N3CCCCC3)cc21 (stereo not given)
inactive: outcome [1] | outcome [2] | activation over 3SD threshold [7] -30.1% | potentiation, less the hit threshold [8] -9.8% | activity over 3SD threshold [9] -27.9%
active: activity increase over 3SD of controls [6] 12.5%

O=C(NCc1ccc2c(c1)OCO2)c1ccc(Cl)s1
active: activity increase over 3SD of controls [6] 5.5% | activation over 3SD threshold [7] 49.7% | potentiation, less the hit threshold [8] 16.7%
inactive: outcome [1] | outcome [2] | activity over 3SD threshold [9] -17.6% | outcome [10]

O=C(CCCN1CCc2[nH]c3ccc(F)cc3c2C1)c1ccc(F)cc1
active: Tl flux remaining, % of negative control (stronger effect = lower value) [1] 46% | inhibition [3] 69% | inhibition [5] 5.5%
inactive: outcome [2] | outcome [4]

CC(C)Cc1nnc(NC(=O)CCc2ccccc2)s1
active: activity increase over 3SD of controls [6] 45%
inactive: outcome [1] | outcome [2] | activation over 3SD threshold [7] -19.5% | potentiation, less the hit threshold [8] -14.9% | activity over 3SD threshold [9] -23.2%

Cc1ccc(C(=O)Nc2nnc(C3=COCCO3)o2)cc1C
active: activity increase over 3SD of controls [6] 50.1% | potentiation, less the hit threshold [8] 4.5% | inhibition [15] 66% | inhibition [16] 44% | inhibition [23] 42.2%
inactive: outcome [1] | outcome [2] | activation over 3SD threshold [7] -7.9% | activity over 3SD threshold [9] -30.3% | outcome [11] | outcome [12] | outcome [13] | outcome [14] | outcome [10] | outcome [17] | outcome [18] | outcome [19] | outcome [20] | outcome [21] | outcome [22] | outcome [24] | outcome [25] | outcome [26]

CN1CCN(CCCCOc2ccccc2-c2ccccc2)CC1
active: Tl flux remaining, % of negative control (stronger effect = lower value) [1] 48.5% | inhibition [5] 27.4%
inactive: outcome [2] | outcome [3] | outcome [4]

C/C(=N\NC(=O)c1ccoc1C)c1ccccc1O
inactive: outcome [1] | outcome [2] | activation over 3SD threshold [7] -7.3% | activity over 3SD threshold [9] -16.7% | outcome [10]
active: activity increase over 3SD of controls [6] 53.8% | potentiation, less the hit threshold [8] 52.9%

Cc1cccc(NC(=O)CSC(N)=O)c1C
inactive: outcome [1] | outcome [2] | activity increase over 3SD of controls [6] -5% | activation over 3SD threshold [7] -15.2% | activity over 3SD threshold [9] -46.1% | outcome [10]
active: potentiation, less the hit threshold [8] 56.1%

CC(NC(=O)Nc1cccc([N+](=O)[O-])c1)c1ccc2c(c1)OCO2 (stereo not given)
inactive: outcome [1] | outcome [2] | activity over 3SD threshold [9] -29.4% | outcome [10]
active: activity increase over 3SD of controls [6] 19.3% | activation over 3SD threshold [7] 80% | potentiation, less the hit threshold [8] 30.7%
